Laboratory results taken from PubChem BioAssay.
Active and inactive are the calls of the source. Unless noted, no rule for the calls is given here.

Key:
[1] = resazurin metabolic signal in HepG2 cells – cell-based, resazurin fluorescence, 24 h, PK04 Diversity Set, profiling panel (AID 1172); conditions: HepG2 viability, higher = more signal
[2] = budding yeast growth changes without added modifier – OD600, strain BY4716, 24 h, basal condition, primary screen (AID 1173); conditions: S. cerevisiae BY4716 growth, OD600, 24 h; higher = more signal, called active from +8 up or from −8 down
[3] = viability profiling in MM1S myeloma cells – cell-based, resazurin fluorescence, basal, 24 h, PK04 Diversity Set, profiling panel (AID 1174); conditions: higher = more signal, called active from +8 up or from −8 down;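 also: MM1S multiple myeloma cell line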
[4] = molecular target: Dihydroorotate dehydrogenase (quinone), mitochondrial (Plasmodium falciparum (isolate 3D7)) (UniProt Q08210); assay: inhibition of P. falciparum DHODH – biochemical, C-terminal His tag, absorbance 600 nm, primary screen (AID 1175); conditions: PfDHODH enzyme, DCIP absorbance 600 nm; higher = more signal, called active from +8 up or from −8 down;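 also: recombinant parasite enzyme with a five histidine tag at its C terminus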
[5] = inhibition of PAO1 biofilm formation – strain PAO1, LB-PBS medium, absorbance 600 nm, primary screen (AID 1176); conditions: P. aeruginosa PAO1 growth/biofilm, A600, 12 h; higher = more signal
[6] = growth modulation of vineyard yeast isolate – strain RM11-1a, OD600, basal, 24 h, primary screen (AID 1177);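 also: cultures grown under basal conditions with no added stressor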; conditions: S. cerevisiae RM11-1a growth, OD600, 24 h; higher = more signal, called active from +8 up or from −8 down
[7] = growth of efflux-deficient E. coli DRC39 – strain DRC39, OD650, 24 h, E. coli filamentation inducers, primary screen (AID 1178);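 also: growth measured as culture turbidity by optical density at 650 nm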; conditions: E. coli DRC39 acrAB, higher = more signal, called active from +8 up or from −8 down
[8] = growth of efflux-deficient E. coli DRC39 – strain DRC39, OD650, 48 h, E. coli filamentation inducers, primary screen (AID 1179);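 also: screen aims at cell division blockers that make cells filament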; conditions: E. coli DRC39 delta-acrAB growth, higher = more signal, called active from +8 up or from −8 down
[9] = viability profiling in RPMI8226 myeloma cells – cell-based, resazurin fluorescence, basal, 24 h, PK04 Diversity Set, profiling panel (AID 1180); conditions: higher = more signal;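 also: RPMI8826 multiple myeloma cell line at 5000 cells per well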
[10] = molecular target: E3 ubiquitin-protein ligase XIAP (Homo sapiens) (UniProt P98170); assay: small molecules binding XIAP protein – biophysical, small-molecule microarray, fluorescence 635 nm, primary screen (AID 1181); conditions: higher = more signal;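 also: score merges 667 nm emission and signal to noise over triplicate slides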
[11] = test system: XIP peptide (Xip251-270) binding; assay: XIP fragment 251-270 binding compounds – biochemical, small-molecule microarray, fluorescence 635/667 nm, 0.1 µg/mL protein, primary screen (AID 1182); conditions: fluorescent protein binding, 635 nm, higher = more signal, called active from +8 up or from −8 down
XIP peptide (Xip251-270) = assay: compounds binding XIP fragment 251-270 – biochemical, small-molecule microarray, fluorescence 635/667 nm, 0.5 µg/mL protein, primary screen (AID 1183); conditions: fluorescence 635 nm, higher = more signal
[12] = blood-stage malaria parasite viability loss – strain 3D7, DAPI fluorescence, 100 nL, primary screen (AID 1184);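 also: parasites grown inside human red blood cells in medium with human serum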; conditions: P. falciparum 3D7 growth, 3 d, higher = more signal
[13] = molecular target: Homeobox protein Hox-A13 (Mus musculus) (UniProt Q62424); assay: disruptors of Hoxa13 oligonucleotide interaction – biochemical, fluorescence polarization, labeled oligonucleotide, primary screen (AID 1185); conditions: Hoxa13:DNA binding, 15 min, higher = more signal, called active from +8 up or from −8 down
[14] = blockers of DNA damage checkpoint Chk1 activation – imaging, HeLa, hydroxyurea, phospho-Chk1 antibody, percent positive cells, primary screen (AID 1186); conditions: hydroxyurea-induced phospho-Chk1 immunofluorescence imaging, higher = more signal
[15] = blockers of DNA damage checkpoint Chk1 activation – imaging, HeLa, hydroxyurea, phospho-Chk1 nuclear intensity, primary screen (AID 1187); conditions: hydroxyurea-induced phospho-Chk1 immunofluorescence imaging, higher = more signal

Dihydroorotate dehydrogenase (quinone), mitochondrial (Plasmodium falciparum (isolate 3D7)), sequence (Q08210 whole entry, looked up): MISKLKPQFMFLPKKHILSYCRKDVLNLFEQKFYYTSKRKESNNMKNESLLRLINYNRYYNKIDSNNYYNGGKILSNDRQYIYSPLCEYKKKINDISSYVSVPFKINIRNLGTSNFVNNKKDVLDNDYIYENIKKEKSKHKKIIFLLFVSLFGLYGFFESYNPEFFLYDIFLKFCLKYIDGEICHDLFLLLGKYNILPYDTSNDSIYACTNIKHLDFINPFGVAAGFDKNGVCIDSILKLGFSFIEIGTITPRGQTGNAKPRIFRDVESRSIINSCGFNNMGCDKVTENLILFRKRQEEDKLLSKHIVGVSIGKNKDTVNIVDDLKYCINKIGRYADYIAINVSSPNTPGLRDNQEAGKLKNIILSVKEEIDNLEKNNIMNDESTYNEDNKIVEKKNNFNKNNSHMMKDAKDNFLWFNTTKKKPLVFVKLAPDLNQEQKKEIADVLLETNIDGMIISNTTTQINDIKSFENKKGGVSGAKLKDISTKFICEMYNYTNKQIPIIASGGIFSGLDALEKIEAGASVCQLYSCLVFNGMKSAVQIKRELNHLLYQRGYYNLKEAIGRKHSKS
E3 ubiquitin-protein ligase XIAP (Homo sapiens), sequence (P98170 whole entry, looked up, the tested form may be a part): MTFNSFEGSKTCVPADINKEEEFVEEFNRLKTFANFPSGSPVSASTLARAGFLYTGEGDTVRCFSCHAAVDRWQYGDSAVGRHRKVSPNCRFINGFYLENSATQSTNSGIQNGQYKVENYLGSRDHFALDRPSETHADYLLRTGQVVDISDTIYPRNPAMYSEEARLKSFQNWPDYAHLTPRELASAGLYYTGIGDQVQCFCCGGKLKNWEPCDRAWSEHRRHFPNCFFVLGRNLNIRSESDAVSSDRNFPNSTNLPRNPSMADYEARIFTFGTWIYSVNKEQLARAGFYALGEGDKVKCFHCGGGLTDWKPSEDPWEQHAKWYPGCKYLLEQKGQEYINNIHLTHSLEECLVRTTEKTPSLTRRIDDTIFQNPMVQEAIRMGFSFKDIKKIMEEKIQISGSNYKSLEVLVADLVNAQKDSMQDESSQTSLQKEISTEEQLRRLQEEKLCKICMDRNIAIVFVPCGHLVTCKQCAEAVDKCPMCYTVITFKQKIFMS
Homeobox protein Hox-A13 (Mus musculus), sequence (Q62424 whole entry, looked up): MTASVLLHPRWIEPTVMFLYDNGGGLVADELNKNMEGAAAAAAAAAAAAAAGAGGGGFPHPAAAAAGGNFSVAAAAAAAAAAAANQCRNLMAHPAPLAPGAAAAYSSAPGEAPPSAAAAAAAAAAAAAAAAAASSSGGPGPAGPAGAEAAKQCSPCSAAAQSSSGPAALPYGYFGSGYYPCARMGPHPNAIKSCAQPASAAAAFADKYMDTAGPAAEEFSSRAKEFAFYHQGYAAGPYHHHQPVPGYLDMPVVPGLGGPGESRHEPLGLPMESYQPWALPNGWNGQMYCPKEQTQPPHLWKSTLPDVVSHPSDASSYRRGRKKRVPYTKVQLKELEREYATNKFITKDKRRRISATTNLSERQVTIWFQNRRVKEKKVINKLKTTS

SMILES | z-score [1] | z-score [2] | z-score [3] | composite z-score [4] | z-score [5] | z-score [6] | z-score [7] | z-score [8] | z-score [9] | composite z-score [10] | composite z-score [11] | composite z-score (XIP peptide (Xip251-270)) | z-score [12] | z-score [13] | z-score [14] | z-score [15]
CCN(CC)c1ccc(N2CC=CC34O[C@@H]5/C=C\CCCOC(=O)C5[C@H]3C(=O)N(CCCO)[C@@H]4C2=O)cc1 (some centres not stated) | 0.434 | 0.993 (inactive) | 0.481 (inactive) | -0.423 (inactive) | 0.053 (inactive) | -0.767 (inactive) | -0.438 (inactive) | -0.322 (inactive) | 0.566 | 0.559 | 0.828 (inactive) | 0.828 | 0.404 | -6.09 (inactive) | -0.343 (inactive) | 0.121 (inactive)
O=C1c2ccccc2[C@@]2(Cc3ccccc3N(Cc3ccccc3)C2=O)[C@H](c2ccc(CO)cc2)N1Cc1ccccc1C(F)(F)F | -0.897 | -0.614 (inactive) | -1.28 (inactive) | -4.41 (inactive) | 0.127 (inactive) | 0.349 (inactive) | 0.225 (inactive) | 0.429 (inactive) | -0.59 | -0.148 | 3.2 (inactive) | 0.878 | -0.275 | -2.79 (inactive) | -0.21 (inactive) | -0.154 (inactive)
CC(C)CNC(=O)[C@@]1(C)c2ccccc2C(=O)N(C(C)C)[C@H]1c1ccc(CO)cc1 | -0.174 | -0.128 (inactive) | -0.434 (inactive) | -0.449 (inactive) | -0.273 (inactive) | -0.207 (inactive) | -0.314 (inactive) | -0.049 (inactive) | -0.434 | -0.135 | -0.776 (inactive) | -0.692 | 1.22 | -1.35 (inactive) | 0.221 (inactive) | -0.0172 (inactive)
Cc1ccc(S[C@]2(C(=O)NCCCN(C)C)CC(=O)N(C(C)C)[C@@H]2c2ccc(CO)cc2I)cc1 | 0.533 | -3.52 (inactive) | -3.69 (inactive) | -0.0857 (inactive) | 0.668 (inactive) | -1.31 (inactive) | 0.847 (inactive) | 1.52 (inactive) | -2.67 | -0.145 | 0.352 (inactive) | 0.412 | -0.621 | -2.81 (inactive) | 0.535 (inactive) | 0.775 (inactive)
O=C1C2C=CC(C(O)c3ccccn3)N(Nc3ccccc3F)C2C(=O)N1c1ccccc1 (configuration not stated) | 0.248 | -0.166 (inactive) | -0.497 (inactive) | 0.761 (inactive) | 0.378 (inactive) | -0.0396 (inactive) | -0.628 (inactive) | 0.292 (inactive) | -0.0768 | 0.0521 | -0.035 (inactive) | 0.796 | -0.0664 | -2.54 (inactive) | -0.0045 (inactive) | -0.176 (inactive)
O=C1O[C@@H](c2ccccc2)[C@@H](c2ccccc2)N2[C@@H](c3ccccc3OCCO)[C@]3(C(=O)Nc4ccc(C#CC5(O)CCCCCC5)cc43)[C@@H](C(=O)NC[C@H](O)c3ccccc3)[C@H]12 | -2.02 | 0.934 (inactive) | -7.38 (inactive) | -0.516 (inactive) | 1.66 (inactive) | 2.41 (inactive) | -0.0933 (inactive) | -0.0241 (inactive) | -7.19 | 0.0264 | 0.487 (inactive) | 0.76 | -1.96 | -2.71 (inactive) | -0.213 (inactive) | 0.0361 (inactive)
CN(C)CCCCCCNC(=O)[C@@H]1C[C@@H]2C(=O)NCC(=O)N2[C@@H]1c1cccc(OCCO)c1 | -0.358 | -0.531 (inactive) | -0.578 (inactive) | -1.08 (inactive) | 0.0067 (inactive) | 0.536 (inactive) | 0.757 (inactive) | 0.614 (inactive) | -1.12 | 0.0043 | 0.096 (inactive) | 0.851 | 0.331 | -2.07 (inactive) | 0.491 (inactive) | 0.797 (inactive)
O=c1cccc(-c2ccc3ccccc3c2)o1 | -0.321 | -16.1 (active) | 0.2 (inactive) | -1.14 (inactive) | -0.281 (inactive) | -2.6 (inactive) | 0.632 (inactive) | 0.159 (inactive) | 0.37 | 0.0754 | -0.644 (inactive) | -0.688 | 1 | -1 (inactive) | -0.319 (inactive) | -0.587 (inactive)
COCC1=C([C@H](O)CCc2ccccc2)[C@H](CO)[C@@H]2C(=O)N(Cc3ccccc3)C(=O)[C@@H]2C1 | -0.062 | -1.55 (inactive) | 0.0871 (inactive) | -1.91 (inactive) | -0.295 (inactive) | 0.723 (inactive) | 1.09 (inactive) | 0.738 (inactive) | 0.449 | -0.031 | -0.0534 (inactive) | 0.155 | -0.54 | -5.17 (inactive) | -0.955 (inactive) | -0.946 (inactive)
Cc1ccc([C@H]2C(C(=O)O)=C[C@@H](C(C)C)N2S(=O)(=O)c2ccc(C)cc2)cc1 | -0.357 | -0.502 (inactive) | -0.645 (inactive) | -0.695 (inactive) | 0.546 (inactive) | -0.577 (inactive) | -0.717 (inactive) | 0.0184 (inactive) | -1.4 | 0.0264 | 0.165 (inactive) | 0.386 | 1.65 | -4.3 (inactive) | -0.482 (inactive) | -1.01 (inactive)
C=CCC(OC(C)=O)[C@@H]1[C@@H](N(Cc2cc3ccccc3o2)C(=O)c2ccc(-c3ccccc3)cc2)c2cc(OCCCO)ccc2N1C(=O)Cc1ccc2ccccc2c1 (some centres not stated) | -0.795 | 0.692 (inactive) | 0.548 (inactive) | 0.22 (inactive) | 0.0793 (inactive) | 0.854 (inactive) | 1.15 (inactive) | 0.682 (inactive) | 1.13 | -0.239 | -0.317 (inactive) | -0.269 | -0.835 | -0.738 (inactive) | 0.485 (inactive) | 0.467 (inactive)
COC(=O)[C@@]1(Cc2ccc(F)cc2)[C@H]2c3cc(C(=O)N(C)C)n(Cc4ccccn4)c3C[C@H]2CN1C(=O)c1ccccc1 | 1.15 | 0.0864 (inactive) | 0.548 (inactive) | -0.171 (inactive) | -0.126 (inactive) | -0.319 (inactive) | -0.389 (inactive) | -0.42 (inactive) | 0.35 | 0.332 | -0.0593 (inactive) | 0.352 | -0.393 | -5.64 (inactive) | 0.412 (inactive) | 0.427 (inactive)
C=CCC(OC(C)=O)[C@@H]1[C@@H](N(Cc2cc3ccccc3o2)C(=O)c2ccc(C)cc2)c2cc(OCCCO)ccc2N1C(=O)c1ccc(-c2ccccc2)cc1 (some centres not stated) | 0.419 | -2.68 (inactive) | -0.0884 (inactive) | -3 (inactive) | 0.444 (inactive) | -3.8 (inactive) | 1.15 (inactive) | 1.35 (inactive) | 1.07 | 2.75 | -0.28 (inactive) | -0.294 | -2.58 | -0.468 (inactive) | -1.19 (inactive) | -1.05 (inactive)
COC(=O)[C@@]1(Cc2ccc(OC)cc2)[C@H]2c3cc(C(=O)N4CCCC4)n(CCN4CCOCC4)c3C[C@H]2CN1C(=O)c1ccccc1 | 0.142 | 0.642 (inactive) | -0.0281 (inactive) | -1.33 (inactive) | 0.231 (inactive) | 0.48 (inactive) | 0.0378 (inactive) | 0.484 (inactive) | 0.639 | 0.0305 | 1.11 (inactive) | 0.0956 | -1.17 | -5.18 (inactive) | 0.778 (inactive) | 0.485 (inactive)
CN1C(=O)C2C=CC(C(O)C=Cc3ccc([N+](=O)[O-])cc3)N(N3CCCCC3)C2C1=O (configuration not stated) | -0.559 | -1.42 (inactive) | -1.42 (inactive) | -0.358 (inactive) | 1.01 (inactive) | -0.555 (inactive) | -0.685 (inactive) | -0.397 (inactive) | -1.88 | 0.142 | 0.62 (inactive) | 0.776 | 0.986 | -4.74 (inactive) | 0.579 (inactive) | -0.157 (inactive)
C=CCC(OC(C)=O)[C@@H]1[C@@H](N(Cc2cc3ccccc3o2)C(=O)c2cccc3ccccc23)c2cc(OCCCO)ccc2N1C(=O)Cc1ccc2ccccc2c1 (some centres not stated) | -0.902 | 0.272 (inactive) | -0.411 (inactive) | 0.449 (inactive) | -0.735 (inactive) | 0.481 (inactive) | -0.741 (inactive) | -0.973 (inactive) | -0.276 | -0.0703 | -0.0088 (inactive) | -0.102 | -1.73 | -1.02 (inactive) | -0.394 (inactive) | 0.15 (inactive)
C#C[C@H](O[Si](C#CCCCCCC)(C(C)C)C(C)C)c1ccccc1 | 0.465 | 0.0181 (inactive) | 0.221 (inactive) | -0.719 (inactive) | -0.984 (inactive) | -0.0669 (inactive) | 0.0687 (inactive) | 0.577 (inactive) | 0.783 | 0.0406 | 0.0004 (inactive) | -0.113 | -1.32 | -1.2 (inactive) | -0.0616 (inactive) | -0.0839 (inactive)
